In PubChem BioAssay (EPA / NIEHS):
Activity calls are given as the source filed them. The calls were made as follows: active = hit-call score of the fitted dose curve at least 0.9, where 1 is the maximum; inactive = score below 0.9.

Legend:
[1] = read-out: TIMP metallopeptidase inhibitor 2 (TIMP2), TIMP2 (gene 7077); assay: BSK_KF3CT_TIMP2: BioMAP Diversity Plus: KF3CT Assay for TIMP metallopeptidase inhibitor 2 (TIMP2) Biomarker Activity (AID 2283071); settings: primary human keratinocytes with fibroblasts; actives raise or lower the signal
How it was run: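 Human primary keratinocyte/foreskin fibroblast co-culture dosed with chemical and sampled at 24 h. TIMP-2 levels quantified by ELISA; bidirectional fitting against DMSO negative control as baseline.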

[2] = read-out: Transforming growth factor beta 1 (TGFb1), TGFB1 (gene 7040); assay: BSK_KF3CT_TGFb1: BioMAP Diversity Plus: KF3CT Assay for Transforming growth factor beta 1 (TGFb1) Biomarker Activity (AID 2283072); settings: primary human keratinocytes with fibroblasts; actives raise or lower the signal
How it was run: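 Human keratinocyte plus foreskin fibroblast primary co-culture, dosed with chemical for 24 h. TGF-b1 quantified by ELISA. Activity fitted bidirectionally against DMSO negative control as baseline.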

[3] = read-out: C-C motif chemokine 2 (Homo sapiens) (UniProt P13500); assay: BSK_KF3CT_MCP1: BioMAP Diversity Plus: KF3CT Assay for Monocyte Chemoattractant Protein 1 (MCP1/CCL2) Biomarker Activity (AID 2283073); settings: primary human keratinocytes with fibroblasts; actives raise or lower the signal
How it was run: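 Keratinocytes and foreskin fibroblasts were co-cultured, dosed with chemical, and sampled 24 h later. MCP-1 was quantified by ELISA, and the endpoint was analyzed with bidirectional fitting using DMSO as negative control.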

[4] = read-out: Matrix Metallopeptidase 9 (MMP9), MMP9 (gene 4318); assay: BSK_KF3CT_MMP9: BioMAP Diversity Plus: KF3CT Assay for Matrix Metallopeptidase 9 (MMP9) Biomarker Activity (AID 2283074); settings: primary human keratinocytes with fibroblasts; actives raise or lower the signal;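 as to AC50: MMP9 protein level quantified by ELISA in the co-culture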
How it was run: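 Human keratinocyte/foreskin fibroblast co-culture; compound added; 24 h; MMP-9 by ELISA; bidirectional fit vs DMSO baseline.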

[5] = read-out: urokinase plasminogen activator (uPA), PLAU (gene 5328); assay: BSK_KF3CT_uPA: BioMAP Diversity Plus: KF3CT Assay for urokinase plasminogen activator (uPA) Biomarker Activity (AID 2283075); settings: primary human keratinocytes with fibroblasts; actives raise or lower the signal
How it was run: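 ELISA readout of uPA, analyzed for signal gain or loss relative to DMSO, from a human primary keratinocyte–foreskin fibroblast co-culture measured 24 h after chemical treatment.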

CD40, CD40 (gene 958) [6] = assay: BSK_LPS_CD40: BioMAP Diversity Plus: LPS Assay for CD40 Biomarker Activity (AID 2283076); settings: primary human HUVEC with PBMC; actives raise or lower the signal
How it was run: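 CD40 signal, measured by ELISA, is fitted in both directions relative to DMSO vehicle. The system is an LPS-driven human vascular primary co-culture of endothelial cells and PBMC, sampled 24 h after compound addition.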

[7] = read-out: E-selectin (Homo sapiens) (UniProt P16581); assay: BSK_LPS_Eselectin: BioMAP Diversity Plus: LPS Assay for Eselectin Biomarker Activity (AID 2283077); settings: primary human HUVEC with PBMC; actives raise or lower the signal
How it was run: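 Signal of E-selectin, detected by ELISA, served as the endpoint; cells were umbilical vein endothelium with PBMC, read 24 h after treatment. DMSO defined baseline, and both increases and decreases were fitted.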

[8] = BSK_LPS_SRB: Viability Assessment in the BioMAP Diversity Plus: LPS Assay (AID 2283079); settings: primary human HUVEC with PBMC;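 also: total protein by sulforhodamine B absorbance as a cytotoxicity measure; measured one day after compound addition; fitted in both directions against DMSO so loss or gain of signal counts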
How it was run: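 Overt cytotoxicity was gauged by sulforhodamine B total-protein staining in a primary human vascular endothelial and mononuclear cell co-culture 24 h post-dosing. Activity was fitted in both directions relative to DMSO.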

[9] = read-out: Interleukin-1 alpha (IL1a), IL1A (gene 3552); assay: BSK_LPS_IL1a: BioMAP Diversity Plus: LPS Assay for Interleukin-1 alpha (IL1a) Biomarker Activity (AID 2283080); settings: primary human HUVEC with PBMC; actives raise or lower the signal
How it was run: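 Measured: IL-1 alpha via ELISA at 24 h in LPS-activated human umbilical vein endothelium–PBMC co-culture. Baseline: DMSO, bidirectional fitting.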

[10] = read-out: Monocyte Chemoattractant Protein-1 (MCP1), CCL2 (gene 6347); assay: BSK_LPS_MCP1: BioMAP Diversity Plus: LPS Assay for Monocyte Chemoattractant Protein-1 (MCP1) Biomarker Activity (AID 2283081); settings: primary human HUVEC with PBMC; actives raise or lower the signal;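 as to AC50: secreted MCP-1 protein quantified by ELISA in culture supernatant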
How it was run: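 LPS-stimulated HUVEC/PBMC co-culture; chemical, 24 h; MCP-1 by ELISA; bidirectional fit vs DMSO; cytotoxicity via SRB (0.1% stain, 10% TCA fix, 560 nm) in parallel wells.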

[11] = BSK_LPS_PGE2: BioMAP Diversity Plus: LPS Assay for Prostaglandin E2 (PGE2) Biomarker Activity (AID 2283082); settings: primary human HUVEC with PBMC; actives raise or lower the signal;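 as to AC50: secreted prostaglandin E2 measured by ELISA in LPS-stimulated co-culture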
How it was run: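 HUVEC plus PBMC co-culture stimulated with LPS; secreted PGE2 quantified by ELISA 24 h after chemical dosing. Activity fitted bidirectionally against DMSO as negative control and baseline; parallel SRB total-protein staining served as cytotoxicity check.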

[12] = read-out: Macrophage colony-stimulating factor (MCSF), CSF1 (gene 1435); assay: BSK_LPS_MCSF: BioMAP Diversity Plus: LPS Assay for Macrophage colony-stimulating factor (MCSF) Biomarker Activity (AID 2283083); settings: primary human HUVEC with PBMC; actives raise or lower the signal
How it was run: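 Compound is added to a human vascular primary co-culture of umbilical vein endothelium and blood mononuclear cells. After 24 h, M-CSF is quantified by ELISA. Signal changes are fitted in both directions against DMSO.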

[13] = read-out: Tissue Factor, F3 (gene 2152); assay: BSK_LPS_TissueFactor: BioMAP Diversity Plus: LPS Assay for Tissue Factor Biomarker Activity (AID 2283084); settings: primary human HUVEC with PBMC; actives raise or lower the signal
How it was run: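 In this co-culture system of umbilical vein endothelium with PBMC, stimulated with LPS, cell-surface CD142 is detected by ELISA at 24 h. Endpoint values derive from bidirectional fitting, DMSO serving as baseline.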

[14] = read-out: Tumor necrosis factor (Homo sapiens) (UniProt P01375); assay: BSK_LPS_TNFa: BioMAP Diversity Plus: LPS Assay for Tumour Necrosis Factor alpha (TNFa) Biomarker Activity (AID 2283085); settings: primary human HUVEC with PBMC; actives raise or lower the signal
How it was run: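 Human umbilical vein endothelial cells co-cultured with PBMC were exposed to test chemical and TNFa measured by ELISA 24 h after dosing. Bidirectional curve fitting was done relative to DMSO as negative control and baseline.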

[15] = read-out: Vascular cell adhesion molecule 1 (VCAM1), VCAM1 (gene 7412); assay: BSK_LPS_VCAM1: BioMAP Diversity Plus: LPS Assay for Vascular cell adhesion molecule 1 (VCAM1) Biomarker Activity (AID 2283086); settings: primary human HUVEC with PBMC; actives raise or lower the signal
How it was run: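 Human umbilical vein endothelial cells co-cultured with peripheral blood mononuclear cells under LPS stimulation were exposed to test chemical for 24 h. VCAM-1 levels were then measured by ELISA, with bidirectional curve fitting relative to DMSO as negative control and baseline.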

CD38, CD38 (gene 952) = assay: BSK_SAg_CD38: BioMAP Diversity Plus: SAg Assay for CD38 Biomarker Activity (AID 2283087); settings: primary human HUVEC with PBMC; actives raise or lower the signal
How it was run: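 Fluorescence ELISA of cell-surface CD38 served as the read-out, with either increase or decrease fitted against DMSO controls. Cells were a human umbilical vein endothelium plus PBMC co-culture under SEB/TSST-1 stimulation, measured 24 h after dosing.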

CD40, CD40 (gene 958) [16] = assay: BSK_SAg_CD40: BioMAP Diversity Plus: SAg Assay for CD40 Biomarker Activity (AID 2283088); settings: primary human HUVEC with PBMC; actives raise or lower the signal
How it was run: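 Fluorescence ELISA read-out of CD40 from umbilical vein endothelium plus peripheral blood mononuclear cells, sampled 24 h after dosing. Values come from bidirectional curve fitting with DMSO as baseline.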

CD69, CD69 (gene 969) = assay: BSK_SAg_CD69: BioMAP Diversity Plus: SAg Assay for CD69 Biomarker Activity (AID 2283089); settings: primary human HUVEC with PBMC; actives raise or lower the signal;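 as to AC50: cell surface CD69 protein quantified by ELISA with fluorescence detection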
How it was run: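 HUVEC co-cultured with PBMC were dosed with chemical, and CD69 was measured by ELISA with fluorescence read-out 24 h later. Bidirectional curve fitting used DMSO as negative control and activity baseline.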

[17] = read-out: Monocyte Chemoattractant Protein-1 (MCP1), CCL2 (gene 6347); assay: BSK_SAg_MCP1: BioMAP Diversity Plus: SAg Assay for Monocyte Chemoattractant Protein-1 (MCP1) Biomarker Activity (AID 2283090); settings: primary human HUVEC with PBMC; actives raise or lower the signal
How it was run: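 MCP-1 levels in the endothelial–PBMC SAg co-culture were quantified by ELISA at 24 h post-dosing; both increases and decreases versus DMSO scored. Cytotoxicity monitored by SRB total protein in parallel cultures.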

[18] = read-out: Interleukin-8 (IL8), CXCL8 (gene 3576); assay: BSK_LPS_IL8: BioMAP Diversity Plus: LPS Assay for Interleukin-8 (IL8) Biomarker Activity (AID 2283078); settings: primary human HUVEC with PBMC; actives raise or lower the signal
How it was run: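 Endothelial cells and PBMC from human donors are co-cultured, treated with chemicals and LPS, then assayed for IL-8 by ELISA after 24 h. Parallel SRB staining (0.1% SRB after 10% TCA fixation, 560 nm) flags cytotoxicity.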

Measured: AC50

Sequence of Tumor necrosis factor (Homo sapiens) (P01375 whole entry, looked up): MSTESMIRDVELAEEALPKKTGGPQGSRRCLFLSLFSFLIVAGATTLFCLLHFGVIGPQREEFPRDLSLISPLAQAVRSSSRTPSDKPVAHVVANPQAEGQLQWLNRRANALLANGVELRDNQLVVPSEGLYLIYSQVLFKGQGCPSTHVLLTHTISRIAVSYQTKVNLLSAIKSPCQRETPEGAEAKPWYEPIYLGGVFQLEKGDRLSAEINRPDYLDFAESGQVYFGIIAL
Sequence of E-selectin (Homo sapiens) (P16581 whole entry, looked up): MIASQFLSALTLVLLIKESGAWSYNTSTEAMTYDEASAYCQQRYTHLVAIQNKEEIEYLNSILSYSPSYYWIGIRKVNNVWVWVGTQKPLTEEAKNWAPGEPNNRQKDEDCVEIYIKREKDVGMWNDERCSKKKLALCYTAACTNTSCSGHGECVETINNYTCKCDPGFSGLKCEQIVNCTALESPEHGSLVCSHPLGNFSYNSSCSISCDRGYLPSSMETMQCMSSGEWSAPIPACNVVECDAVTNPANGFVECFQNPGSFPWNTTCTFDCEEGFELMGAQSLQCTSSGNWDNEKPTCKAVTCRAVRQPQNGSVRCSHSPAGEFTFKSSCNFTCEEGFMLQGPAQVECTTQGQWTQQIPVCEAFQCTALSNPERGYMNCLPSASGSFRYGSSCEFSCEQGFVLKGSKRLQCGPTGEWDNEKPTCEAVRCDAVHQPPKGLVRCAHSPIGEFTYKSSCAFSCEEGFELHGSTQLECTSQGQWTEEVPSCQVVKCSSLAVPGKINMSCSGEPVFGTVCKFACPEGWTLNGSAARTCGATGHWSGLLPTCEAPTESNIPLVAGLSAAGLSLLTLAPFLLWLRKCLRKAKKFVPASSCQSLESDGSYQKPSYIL

CCCC(=NOCC)C1=C(O)CC(CC(C)SCC)CC1=O (configuration not stated)
not listed: [18]
inactive: all other assays above

CC1(C)CON(Cc2ccccc2Cl)C1=O
not listed: [7]
inactive: all other assays above

N#Cc1c[nH]cc1-c1cccc2c1OC(F)(F)O2
inactive: [1] | [2] | [3] | [4] | [5] | [11] | [13]
active: CD40, CD40 (gene 958) [6] 7.2 µM | [8] 8.62 µM | [9] 14.8 µM | [10] 17.9 µM | [12] 26.3 µM | [14] 29.8 µM | [15] 20 µM | CD38, CD38 (gene 952) 29.1 µM | CD40, CD40 (gene 958) [16] 20 µM | CD69, CD69 (gene 969) 24.5 µM | [17] 20.4 µM

CC(C)C1(C)N=C(c2ncccc2C(=O)O)NC1=O (configuration not stated)
not listed: [18]
inactive: all other assays above

N#Cc1c(Cl)cccc1Cl
active: [7] 0.0841 µM
not listed: [18]
inactive: all other assays above

CC(C)Nc1nc(Cl)nc(NC(C)C)n1
active: [14] 7.35 µM
not listed: [7] | [18]
inactive: all other assays above

CC1(C)C(C(=O)OC(C#N)c2cccc(Oc3ccccc3)c2)C1(C)C (configuration not stated)
active: [4] 5.56 µM | CD40, CD40 (gene 958) [6] 12.9 µM | [11] 6.92 µM | [14] 5.68 µM | CD38, CD38 (gene 952) 12.1 µM | CD40, CD40 (gene 958) [16] 14.1 µM | CD69, CD69 (gene 969) 12.2 µM
inactive: all other assays above
